697 NFkB inh – inhibitors of the PMA/ionomycin-induced NF-kB reporter in 697 B cells. 330,000 compounds, 0.33% hits. 697 B-cell NF-kB luciferase reporter, 16 h. AID 435022. inhibition, % at 4 µM; in the data active = inhibition above about 35%
Shn3 inh set2 – inhibitors of Schnurri-3 3'UTR reporter in osteoblasts. 360,000 compounds, 0.52% hits. AID 588674. inhibition, % at 12.5 µM. Clone20 osteoblast Shn3 3'UTR firefly luciferase, 24 h;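 active = mean inhibition of at least 75% with every replicate also reaching 75%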
Gli-Sufu antag – Gli-Sufu pathway antagonism | Sufu-KO-LIGHT fibroblasts, Gli luciferase reporter luminescence | inhibition, % at 5 µM | 340,000 compounds, 0.74% hits | AID 588413;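 active = inhibition above about 55%, limit read from the data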
MITF TRPM1 inh – inhibitors of MITF-driven TRPM1 promoter in melanoma cells | 330,000 compounds, 0.83% hits | SK-MEL-5 TRPM1 promoter luciferase, 24 h | AID 488899 | inhibition, % at 12.5 µM;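 active = mean inhibition across replicates of 60% or more, whatever share of single replicates reaches that level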
EBV LMP1 NFkB – inhibitors of Epstein-Barr LMP1-induced NF-kappaB reporter; LMP1-induced NF-kappaB luciferase reporter cells, luminescence; inhibition, % at 12.5 µM; 350,000 compounds, 0.69% hits; AID 504558; in the data active = inhibition above about 41%
Jurkat NFkB inh – inhibitors of the PMA/ionomycin-induced NF-kB reporter in Jurkat cells; AID 435003; 330,000 compounds, 0.53% hits; PMA/ionomycin-induced NF-kB luciferase reporter, luminescence; inhibition, % at 4 µM; in the data active = inhibition above about 50%
Numbers stand for hits; . = inactive; ? = inconclusive; / = no result given. Hits are enriched below; roughly 2.3% of the tested compounds scored in any of these assays.

SMILES | 697 NFkB inh | Shn3 inh set2 | Gli-Sufu antag | MITF TRPM1 inh | EBV LMP1 NFkB | Jurkat NFkB inh
Cc1c(N=Nc2c(O)n(C)c(=O)n(C)c2=O)c(=O)n(-c2ccccc2)n1C | . | . | . | . | . | .
C[C@H]1CCC/C=C/[C@@H]2C[C@H](O)C[C@H]2[C@@H](O)/C=C/C(=O)O1 | / | 88 | 86 | 89 | . | /
C[C@]12CCC3C(CC[C@H]4C[C@H](O)CC[C@]34C)C1CCC2=O (some centres undefined) | . | 86 | . | . | . | .
COC(=O)C1=C(c2ccc(F)cc2OCc2ccccc2)C[C@@H]2CC[C@H]1N2C(=O)NCc1ccc(C(F)(F)F)cc1 | . | 93 | . | . | . | .
CCCCN1C(=O)/C(=C/C=C/c2ccco2)C(=O)NC1=S | / | . | . | . | . | /
C=C1C(=O)OC2CC3(C)OC3CCC(C)=CC(OC(C)=O)C12 (centres undefined) | / | . | . | 70 | 55 | /
Cc1ccc(C(O)(c2ccc(C)c(C)c2)C2CN3CCC2CC3)cc1C (centres undefined) | . | . | . | 83 | . | .
CCCCCOc1ccc(C)cc1CN(CCCl)CCCl | . | / | . | . | . | .
CC(=O)NC(Cc1ccc(N(CCCl)CCCl)cc1)C(=O)O (centres undefined) | . | . | . | . | . | .
CC(C)Sc1nnc([C@@H](N)Cc2ccccc2)o1 | . | . | . | . | . | .
Cn1nc(-c2ccc(OCC(=O)N3CCN(Cc4ccccc4)CC3)cc2)c2ccccc2c1=O | . | 89 | . | . | . | .
CC(=O)OC1CC(OC2C(O)CC(OC3C(O)CC(OC4CCC5(C)C(CCC6C5CCC5(C)C(C7=CC(=O)OC7)C(O)CC65O)C4)OC3C)OC2C)OC(C)C1OC1OC(CO)C(O)C(O)C1O (centres undefined) | / | . | . | 86 | . | /
c1ccc(CN2CCc3nc4ccccc4cc3C2)cc1 | . | . | . | / | . | .
CC1=CC(O)C(O)C2(C)C1CC1OC(=O)C(O)C3C(C)C(O)C4(O)OCC13C42 (centres undefined) | / | . | . | . | . | /
CCN1C[C@]2(COC)CC[C@H](OC)[C@@]34C1[C@]1(OCO[C@@]15C[C@H](OC)[C@H]1C[C@@H]3[C@@H]5[C@H]1OC)[C@@H](O)[C@H]24 | . | 89 | . | . | 56 | .
CC1OC(OC2C=C3CCC4C(CCC5(C)C(c6ccc(=O)oc6)CCC45O)C3(C)CC2)C(O)C(OC2OC(CO)C(O)C(O)C2O)C1O (centres undefined) | / | . | . | 72 | 89 | /
CC1CC(C)CC(C)C(O)C(C#N)=CC=CCC(C2CCCC2C(=O)O)OC(=O)CC(O)C(C)C1 (centres undefined) | / | 97 | 87 | 92 | ? | /
O=C1NC(=S)NC(=O)C1=Cc1cccc2cc3ccccc3cc12 | / | 99 | . | 98 | . | /
NC(Cc1ccc(O)cc1)C(=O)NN=Cc1ccc(N(CCCl)CCCl)cc1 (centres undefined) | / | . | . | . | 48 | /
CSc1cccc(NP2(=O)OCC(C)([N+](=O)[O-])CO2)c1 (centres undefined) | / | . | . | . | 62 | /
CN1CCN(C(=O)COc2ccc(-c3nc4ccccc4s3)cc2)CC1 | . | . | . | . | 59 | .
Cc1ccc(-n2c(=S)[nH]c3ccccc3c2=O)cc1C | / | . | / | / | . | /
CCCCn1c(=O)c(C(=O)Nc2ccccn2)c(O)c2ccccc21 | . | . | / | . | . | .
Cc1ccc(N2C(=O)NC(=O)/C(=C/C=C/c3ccco3)C2=O)cc1 | . | . | . | 73 | . | .
CC(=O)C1CCC2C3CCC4CC(O)CCC4(C)C3CCC12C#N (centres undefined) | / | . | / | / | . | /
SMILES | 697 NFkB inh | Shn3 inh set2 | Gli-Sufu antag | MITF TRPM1 inh | EBV LMP1 NFkB | Jurkat NFkB inh
CC1([N+](=O)[O-])COP(=O)(Nc2ccccc2F)OC1 (centres undefined) | / | . | . | . | . | /
CC1OC(OC2C(O)CC(OC3C(O)CC(OC4CCC5(C)C(CCC6C5CCC5(C)C(C7=CC(=O)OC7)C(O)CC65O)C4)OC3C)OC2C)CC(O)C1O (centres undefined) | / | . | . | 70 | 62 | /
O=C(N/N=C/c1c(O)n(C2CCCCC2)c(=S)[nH]c1=O)c1ccccc1O | . | . | . | . | 42 | .
Cc1c(C(=O)C(=O)N2CCC3(CC2)OCCO3)c2ccccc2n1C | . | . | . | . | . | .
O=C1NC(=O)N(Cc2ccccc2)C(=O)/C1=C\c1ccco1 | . | . | . | . | . | .
C[C@]12CC[C@H](O)C[C@@H]1CC[C@H]1[C@H]3CCC(=O)[C@@]3(C)CC[C@@H]12 | / | . | / | / | . | /
CC12CCC3C(CCC4(O)CC(O)CCC34C=O)C1(O)CCC2C1=CC(=O)OC1 (centres undefined) | / | . | . | 82 | ? | /
CCCCCC(=O)N[C@@H](c1ccccc1)[C@@H](O)C(=O)O[C@H]1C[C@@]2(O)[C@@H](OC(=O)c3ccccc3)C3[C@](C)(C(=O)[C@H](O)C(=C1C)C2(C)C)[C@@H](OC1OCC(O)C(O)C1O)C[C@H]1OC[C@@]31OC(C)=O (some centres undefined) | . | . | . | . | . | .

Screens (PubChem)
